From publication PMC5540273 (PLoS ONE, 2017)

system: MAPKAPK5; conditions: concentration: 1 μM, replicates: in singlicate; n = 1
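Also: KINOMEscan kinase panel screen.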

Structure (SMILES)	%Inh
CNc1nccc(-c2c(-c3ccc(F)cc3)ncn2C2CCN(C)CC2)n1 [SB-222903]	0%
CCn1c(-c2ccncc2)nc2cnccc21 [SB-735216]	29%
Clc1cc(Nc2ncnc3cc[nH]c23)ccc1OCc1ccccn1	0%
CN1CCC(n2cnc(-c3ccc(F)cc3)c2-c2ccnc(NC3CCNCC3)n2)CC1 [SB-229482]	6%
Fc1ccc(-c2ncn(CCCNCc3ccccc3)c2-c2ccncc2)cc1	19%
Cc1ccc(NC(=O)c2cccc(C#N)c2)cc1-c1ccc(C(=O)Nc2ccncc2)cc1 [GSK1398463]	0%
O=C(c1ccc(-c2cc(-c3c[nH]nc3-c3ccccn3)ccn2)cc1)N1CCCC1 [GW792479]	0%
Cl.c1ccc(Cn2ccc3cc(Nc4ncnc5ccccc45)ccc32)cc1 [GW275568]	0%
CS(=O)(=O)CCNCc1ccc(-c2ccc3ncnc(Nc4ccc(OCc5ccccc5)c(Cl)c4)c3c2)o1.Cl [GW574783]	0%
CCC(CC)(CC)n1cnc2c(N)ncnc21 [SKF-97620]	10%
CC(C)(C)OC(=O)NC1CCCN(c2cc(-c3ccc4c(N)n[nH]c4c3)nc(N)n2)C1 (stereo not drawn) [GSK2286096]	0%
O=C(Nc1ccccc1F)NC1CCN(c2ccnc(Nc3ccc(F)cc3)n2)C1 (stereo not drawn) [GSK1379722]	0%
Cl.c1ccc(Cn2ncc3cc(Nc4ncnc5ccccc45)ccc32)cc1 [GW273749]	0%
CC(=O)Nc1n[nH]c2ncc(-c3ccccc3)cc12 [SB-548492]	8%
Cc1cc(N2CCC(NS(=O)(=O)c3ccc(F)cc3)CC2)nc(Nc2cccc(C#N)c2)n1.O=C(O)C(F)(F)F [GSK1653537]	0%
N#Cc1ccc(Oc2ccc(Nc3ncnc4cc[nH]c34)cc2Cl)cc1	21%
CCc1nc(-c2cccc(N(C)S(=O)(=O)c3ccccc3)c2)c(-c2ccnc(Nc3ccc(N4CCN(C(C)=O)CC4)nc3)n2)s1 [GSK1645895]	0%
CNc1nccc(-c2c(-c3ccc(F)cc3)ncn2CCCN2CCOCC2)n1 [SB-222516]	0%

Structure (SMILES)	%Inh
Cc1ccc(C)c(NC(=O)NCCNc2ccnc(Nc3ccc(F)cc3)n2)c1 [GSK1379878]	0%
Cc1cccc(-c2nc(Nc3ccc4[nH]nnc4c3)c3ccccc3n2)n1 [GW867587]	0%
COc1ccc(Nc2nccc(N3CCC(NC(=O)c4cccc(NC(C)=O)c4)C3)n2)cc1 (stereo not drawn) [GSK1379732]	0%
CSc1ccc(NC2=C(c3ccccc3Cl)C(=O)NC2=O)cc1 [SB-342411]	1%
C[C@@H]1CCN(C(=O)CO)C[C@@H]1N(C)c1ncnc2[nH]ccc12	0%
CSc1nn2c(=O)cc(N3CCOCC3)nc2n1Cc1cccc(Cl)c1Cl [GSK2347225]	0%
COc1ccc(-c2oc3ncnc(N)c3c2-c2ccc(OC)cc2)cc1 [SB-589132]	0%
COc1ccc(NC(=O)c2ccc(-c3cc(-c4nnc(C)o4)ccc3C)cc2)cc1 [GW595885]	0%
COC(=O)c1c(-c2ccccc2)c2cc(Cl)ccc2c(=O)n1Cc1ccc(S(C)(=O)=O)cc1	0%
CS(=O)(=O)CCNCc1nc(-c2ccc3ncnc(Nc4ccc(OCc5cccc(F)c5)c(Cl)c4)c3c2)cs1.Cl [GW583340]	0%
Cc1ccc(O)cc1Nc1cc(C(F)(F)F)nc2ccc(-c3ccncc3)cc12 [GW630823]	0%
Nc1nc(-c2ccc3c(N)n[nH]c3c2)cc(N2CCC[C@@H](C(=O)Nc3ccccc3)C2)n1.O=C(O)C(F)(F)F.O=C(O)C(F)(F)F [GSK2288359]	0%
CN1c2ccc(-c3ccc(C(=O)NCCO)cc3)cc2-c2[nH]ncc2S1(=O)=O	0%
Oc1ccc2ncnc(Nc3ccc(OCc4ccccc4)cc3)c2c1 [GI262866]	0%
Nc1nc(-c2ccccn2)c(-c2ccnc3ccccc23)s1 [GW548057]	0%
FC(F)(F)c1ccc(-c2cc(-c3c[nH]nc3-c3ccccn3)ccn2)cc1 [GW599550]	0%
Cn1cc(-c2ccc3c(c2)CCN3C(=O)Cc2cccc(C(F)(F)F)c2)c2c(N)ncnc21 [GSK2606414]	0%
NC(=O)c1sc(-n2cnc3ccccc32)cc1OCc1ccccc1F [GSK1024306]	0%
